Laboratory results: PubChem BioAssay (NCI)
About 79,000 compounds went through this panel and 15% of them were active in at least one assay; those are over-represented in the sample as a whole. A number with no mark means an inactive call. Activity calls are given as the source filed them. Rule as the data show it: active = growth inhibition above about 70%; inactive = the rest.

Experiments:
[1] = NCI Yeast Anticancer Drug Screen. Data for the rad50 strain (AID 155);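 also: 0% = growth of vehicle-only cultures of the same strain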; settings: S. cerevisiae rad50 strain growth inhibition, active compounds read high; at 50.0 µM unless noted
Summary of the method: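 Cells are treated with compound, grown, and their growth is then scored against vehicle-only cultures of the same repair-deficient yeast strain.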

[2] = NCI Yeast Anticancer Drug Screen. Data for the mec2-1 strain (AID 157); settings: S. cerevisiae mec2-1 strain, active compounds read high; at 50.0 µM unless noted
Summary of the method: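 Each compound was tested on mec2-1 yeast, a strain altered in DNA damage repair or cell cycle control. Growth inhibition is reported relative to vehicle.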

[3] = NCI Yeast Anticancer Drug Screen. Data for the sgs1 mgt1 strain (AID 161);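 also: 0% = growth of cultures given vehicle only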; settings: S. cerevisiae sgs1 mgt1 strain, active compounds read high; at 50.0 µM unless noted
Summary of the method: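 Read-out: growth inhibition vs vehicle controls. Cells: mutant yeast strain deficient in DNA damage repair.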

[4] = NCI Yeast Anticancer Drug Screen. Data for the cln2 rad14 strain (AID 165);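 also: 0% = growth equal to vehicle treated cultures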; settings: S. cerevisiae cln2 rad14 strain, active compounds read high; at 50.0 µM unless noted
Summary of the method: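 Test compounds were added to cln2 rad14 yeast cultures; inhibition of growth was then determined by comparison with vehicle treatment.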

[5] = NCI Yeast Anticancer Drug Screen. Data for the bub3 strain (AID 167); settings: S. cerevisiae bub3 mutant strain, active compounds read high; at 50.0 µM unless noted
Summary of the method: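 Part of a panel of yeast mutants defective in DNA damage repair or cell cycle regulation. Each strain is grown with compound, and inhibition is calculated relative to solvent-treated cultures.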

[6] = NCI Yeast Anticancer Drug Screen. Data for the mlh1 rad18 strain (AID 175); settings: S. cerevisiae mlh1 rad18 strain growth inhibition, active compounds read high; at 50.0 µM unless noted
Summary of the method: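 Inhibition values reflect reduced growth of mutant yeast versus vehicle-treated controls following compound exposure; the mutations affect DNA damage repair.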

Structure (SMILES) | growth inhibition [1] | growth inhibition [2] | growth inhibition [3] | growth inhibition [4] | growth inhibition [5] | growth inhibition [6]
CCOC1=Nc2ccccc2C1(C)CCO (configuration not stated) | -45.5% | -13.2% | -23.1% | -62.2% | -5% | -4.3%
O=c1[nH]c(Br)nc2c(N3CCCCC3)c[nH]c12 | 12.7% | -0.45% | -7.2% | 4.35% | -3.05% | 11.6%
CC(=O)CC(=O)NCC1CCC(CNC(=O)CC(C)=O)CC1 (configuration not stated) | -26.6% | -33% | -13.9% | -1.45% | -54.3% | -48.8%
CCO[C@@H]1OC(=O)[C@H]2C(c3ccc(Cl)cc3)=NO[C@@H]12 | -13.4% | -33.7% | 0.05% | 3.6% | 29.8% | -4.9%
CCOC(=O)COc1cc2c(cc1C(CC)c1ccc(OC)cc1)OCO2 (configuration not stated) | -14.9% | -17.6% | -12.1% | -20.1% | 16.4% | -9.5%
CC(/C=C/C(=O)c1sc(-n2nc(-c3ccccc3)cc2-c2ccccc2)nc1C)=C\c1ccccc1 | 21.9% | 5.25% | 25.9% | 8.85% | 44.8% | 20.7%
c1ccc(N=c2sc3ccccc3nc2Nc2ccccc2)cc1 | 5.65% | -37.8% | -34.4% | -64.8% | -23.3% | -48.9%
c1ccc(CNc2nn[nH]n2)cc1 | 2.65% | 5.1% | -5.9% | -20.6% | 4.2% | 9%
NNC(=O)Cc1cccnc1 | -3.6% | -0.75% | -26.1% | -8% | -33% | 9.55%
CC(C)C(=O)NCC[C@@H](CNC(=O)OC(C)(C)C)NC(=O)OC(C)(C)C | 20.1% | -3.1% | 38.6% | -3.85% | 28.7% | 34.5%
CC1(C)OC2COC(OCc3ccccc3)C(OCc3ccccc3)C2O1 (configuration not stated) | 17.4% | 8.1% | 26.8% | 7.35% | -8.7% | 19%
Cc1ccc(N2C(=O)CC(N3CCCCC3)C2=O)cc1 (configuration not stated) | 29.1% | 37.7% | 68.2% | 13.2% | -2.05% | 80.2% (active)
Cc1ccc(S(=O)(=O)NC(=O)NC(C)C(=O)O)cc1 (configuration not stated) | -1.15% | -5.65% | -13.2% | 0.2% | 2.5% | -7.65%
NCCCc1nonc1C(=O)O | -15.2% | -39.4% | -3.85% | -4.05% | -7.3% | -13.3%
CC(=O)[C@@]1(O)CC[C@H]2[C@@H]3CC[C@@H]4C[C@H](O)CC[C@]4(C)[C@H]3[C@H](O)C[C@@]21C | -9.8% | -3.7% | 8% | -34.1% | 11.3% | -7.85%
CCCCC(/C=C(\C(C)=O)C(=O)OCC)CC (configuration not stated) | -5.95% | -39.1% | -28.1% | -10.5% | -37% | -40.6%
CC[O-].CC[O-].CN(C)c1ccc([O-])cc1.CN(C)c1ccc([O-])cc1.[Ti+4] | -29.9% | 9.5% | 2.2% | 20.2% | -9.15% | -1.8%
COc1ccc(OCc2ccc(OC)c(OC)c2)cc1 | 7.2% | -3.7% | -11.2% | -10.7% | -8.15% | -7.35%
NC(C=O)C(O)C(O)C(O)CO (configuration not stated) | -1.75% | -18.2% | 4.95% | -10.2% | -19.5% | -6.9%
CC/C=N\N1C(N)=C(C#N)C(C#N)(C#N)C1CC (configuration not stated) | 6.05% | 10.2% | -18.9% | 4.75% | -12.8% | -27.9%
COC(=O)CCC(C)C1CCC2(C)C3=C(C(=O)CC12C)C1(C)CCC(O)C(C)(C)C1=C(O)C3 (configuration not stated) | 81.7% (active) | 74.2% (active) | 77.6% (active) | 79.9% (active) | 70.8% (active) | 83.8% (active)

Structure (SMILES) | growth inhibition [1] | growth inhibition [2] | growth inhibition [3] | growth inhibition [4] | growth inhibition [5] | growth inhibition [6]
CCC1CC(=O)c2ccccc2O1 (configuration not stated) | 0.65% | 9.55% | -20.4% | -2.55% | 5.4% | 0.4%
O=C(O)c1cccc(OCCO)c1 | -10% | -11.2% | -35.8% | -26.4% | -17.9% | -29.9%
COC(=O)CSc1cc(Cl)c(C)cc1S(=O)(=O)Nc1n[nH]c(N)n1 | -14.2% | -7.5% | -11% | -6.65% | -9.75% | 10.2%
CC(=NCCCCN=C(C)c1cc(O)cc(Br)c1O)c1cc(O)cc(Br)c1O.[Co] | 17.9% | 17.9% | 12.3% | 6.45% | 2.1% | 24.4%
CC(C)(C)C(=O)CC(=O)C(F)(F)C(F)(F)C(F)(F)F.CC(C)(C)C(=O)CC(=O)C(F)(F)C(F)(F)C(F)(F)F.CC(C)(C)C(=O)CC(=O)C(F)(F)C(F)(F)C(F)(F)F.[La] | 2.85% | -0.9% | -3.95% | -8.85% | -3.95% | 18.8%
CCC(=O)OC(C)COc1ccccc1 (configuration not stated) | -6.2% | 3.25% | -3.9% | -43.5% | -5.8% | -10.4%
O=C(O)C1Oc2cc3ccccc3cc2O1 | 30.4% | 16.4% | 19.8% | 20.3% | 23.1% | 24.5%
O=c1oc2ccccc2cc1-c1nc2ccccc2c(=O)[nH]1 | 17.8% | 8.1% | -20.9% | 13.7% | -4.9% | -50.9%
COc1ccc(N2C(=O)C/C(=C/c3ccc(C(C)C)cc3)C2=O)cc1 | 9.35% | -0.05% | 11.9% | -60% | -13.8% | 9.15%
CCOC(=O)c1[nH]c(=O)[nH]c(=O)c1[N+](=O)[O-] | 0.4% | -3.75% | 7.15% | 3.4% | -11.9% | -2.3%
O=C(OC1C2C=COC(OC3OC(CO)C(O)C(O)C3O)C2C2(CO)OC12)c1ccc(O)cc1 (configuration not stated) | -0.15% | -6.45% | 17.8% | 18.6% | 1.8% | -11.6%
COc1ccc2c(c1)[n+](=O)c(C(=O)C/C(=N/NC(=O)C[N+](C)(C)C)C(=O)Nc1cccc(C)c1C)c(C)n2O | -23.6% | -2.25% | -41% | -5.5% | 22.9% | -13.9%
CCCCSc1ncnc2nc[nH]c12 | -38% | -15.4% | -9.05% | -21.4% | -7.45% | -15.7%
Cc1ccc(NC(=O)ON(C)C)cc1 | -1.65% | 11.7% | 8.25% | -81.5% | -18.9% | -24.2%
O=C(O)C(NCCCCCNC(C(=O)O)c1ccccc1)c1ccccc1 (configuration not stated) | 15.8% | 21.2% | 15.9% | 24.9% | 13.9% | 24.6%
C#CC(=O)CCC | 26.6% | -5.8% | -4.7% | -1.1% | 32.5% | 15.6%
N#CCCN1CCCC(=O)NC1=O | 4.4% | -14.4% | -5.35% | -37.7% | -7.4% | -15.4%
Clc1ccc(C2ON=C(c3ccccc3)N2C23CC4CC(CC(C4)C2)C3)cc1Cl (configuration not stated) | 5.65% | -17.6% | 2.8% | -20% | -7.9% | -1%
CC/C=C/C(CC)(C(=O)OCC)C(=O)OCC | 5.45% | -15.8% | -6.7% | -2% | -16.3% | -20.1%
O=C1C2(c3ccccc3)CCC1(c1ccccc1)C(c1ccccc1)=C2c1ccccc1 | 40.1% | 26.9% | 7.25% | 23.9% | 3.05% | 37.5%
O=C1OCC(c2ccccc2)=C1c1ccccc1 | 22.3% | -3% | 20.3% | -16% | 6.35% | 16.6%
